Compound activity (PubChem)
MARV entry inh – qHTS for inhibitors of binding or entry into cells for Marburg Virus; 300,000 tested, 1.8% active; Potency, µM (doses to about 37.8 µM), for the others: at the top dose activity change, negative = inhibition, actives largely listed as inhibitors; AID 540276, 2011; Marburg virus pseudotyped entry inhibition, cell reporter; calls by dose curve; tested in HEK293 cells
FMDV inh – High Throughput Screening for Foot and Mouth Disease Virus Antivirals; FMDV antiviral cell-based qHTS; Potency, µM (series often up to 57.9 µM), inactives show at the top dose activity change, negative = inhibition, actives largely listed as inhibitors; 410,000 tested, 1.2% active; AID 1159524, 2015; calls by dose curve; tested in HEK293T cells; further: read-out not given here; nearly all actives have a fitted effect of over 45% in size
Vaccinia mCherry – qHTS for Stage-Specific Inhibitors of Vaccinia Orthopoxvirus: mCherry Reporter Primary qHTS. 310,000 tested, 0.63% active. AID 720579, 2013. Potency, µM (series often up to 36.5 µM), inactives show top-dose activity change, negative = inhibition, actives largely listed as inhibitors. Vaccinia virus mCherry reporter infection, fluorescence; calls by dose curve; tested in A549 cells; further: nearly all actives have a fitted effect of over 35% in size
Lassa entry inh – qHTS for Inhibitors of binding or entry into cells for Lassa Virus | Lassa virus pseudotype entry inhibition, cell reporter | Potency, µM (highest dose often 37.9 µM), inactives show at the highest dose activity change, negative = inhibition, most hits filed as inhibitors | 300,000 tested, 1.2% active | AID 540256, 2011; calls by dose curve; tested in HEK293 cells; further: nearly all actives have a fitted effect of over 50% in size
Sm TGR block – qHTS Assay for the Inhibitors of Schistosoma Mansoni Peroxiredoxins; Potency, µM (top dose mostly 114 µM), for inactives: at the highest dose activity change, negative = inhibition, usual class: inhibitors; AID 485364, 2010; 360,000 tested, 3% active; purified TGR, DTNB reduction, TNB absorbance 405 nm; active means well fitted inhibition curve with a large enough effect; inconclusive means small, poorly fitted or top-dose-only effect; inactive means no such curve, though single readings can be large or run the other way; further: nearly all actives have a fitted effect of over 60% in size
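TGR 20 nM + NADPH 100 uM (dispensed conc.), cpd preinc 15 min RT; start with NADPH (500 uM addition) then DTNB (15 mM addition). Kinetic TNB absorbance, 405 nm filter. Four-parameter Hill fit across titration.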
VACV Venus inh – qHTS for Stage-Specific Inhibitors of Vaccinia Orthopoxvirus: Venus Reporter Primary qHTS. Vaccinia virus Venus reporter expression, fluorescence. Potency, µM (series often up to 36.5 µM), without a hit: top-dose activity change, negative = inhibition, actives largely listed as inhibitors. 330,000 tested, 0.46% active. AID 720580, 2013; calls by dose curve; tested in A549 cells; further: nearly all actives have a fitted effect of over 30% in size
* = called active by the depositor; i = inactive; ? = inconclusive; / = no result given; [ ] = remark or other dose. This is a sample that favours compounds with a hit; in the whole collection about 5.4% have one here. On the % scale 0 is the no-effect control and ±100 the full control effect; potency means the concentration at half of the fitted maximal effect.

SMILES	MARV entry inh	FMDV inh	Vaccinia mCherry	Lassa entry inh	Sm TGR block	VACV Venus inh
COc1cc(CNc2ccc3[nH]c(=O)[nH]c3c2)cc(Br)c1OCC(=O)NC(C)(C)C	-24%	?	/	-1%	13µM*	/
COc1ccc(C(=O)CCC(=O)Nc2cccc(C(C)=O)c2)cc1	/	-12%	-5%	27%[46.1 µM]	9%	-4%
CCCCn1c(SCC(=O)NCc2ccco2)nnc1-c1ccco1	22%	33%	/	20%	45µM*	/
COC(=O)c1cc(OC)c(OC)cc1NC(=S)NC(=O)c1ccco1	/	?	/	/	11µM*	/
O=C(NCCc1ccccc1)/C(=C/c1ccco1)c1ccccc1	-8%	0%	i	-1%	13µM*	-11%
O=C(Cn1c(SCCOc2ccccc2Cl)nc2ccccc21)N1CCCCC1	?	-9%	7%	-26%[46.1 µM]	-6%	1%
O=C(COC(=O)/C=C/c1ccco1)NC1CCCCC1	?	-15%	-3%	-8%	13µM*	3%
Cc1cccc(NC(=O)CNC(=O)Cn2ncc(Cl)c(Cl)c2=O)c1C	?	22µM*	i	?	/	-4%
Cc1ccc2[nH]c(=O)c(CN(Cc3nnnn3C3CCCC3)C3CCCCC3)cc2c1	-3%	/	?	1%	0%	-16%
Cc1ccc(C(=O)N2CCn3c(C)ccc3C2C)cc1 (centres undefined)	10%[46.1 µM]	-20%	i	10%	22µM*	-5%
CCCOc1ccc(N2C(=O)CC(N(Cc3ccco3)C(=O)CC)C2=O)cc1 (centres undefined)	-29%[46.1 µM]	11%	i	16%[46.1 µM]	14µM*	8%
CCOc1ccc(/C=N/O)cc1	7%	17%	-18%	/	0%	0%
Cc1ccc(-n2nnc3c(=O)n(Cc4ccccc4C)cnc32)cc1	/	-27%	i	/	8%	-15%
COc1ccc(CN2CCN(Cc3ccc(C)cc3)C(CCO)C2)cc1OC (centres undefined)	/	-8%	/	/	0%	/
NC(=O)c1ccc(NS(=O)(=O)c2ccc(S(=O)(=O)N3CCCC3)cc2)cc1	/	-16%	-3%	/	/	-9%
COc1ccc(/C(C)=N/NC(=S)NCc2ccco2)cc1	-11%	-11%	-6%	2.1µM*	3%	-26%
O=C(NC(=O)c1c(Cl)cccc1Cl)Nc1ccc(Oc2cccnc2)nc1	-9%	-10%	-29%	-5%	17%	-18%
Cc1sc(NC(=O)CN2CCOCC2)nc1-c1ccc2c(c1)CCN2S(=O)(=O)c1ccccc1	13µM*	/	?	?	-26%	?
CCN(C(=O)c1ccc2c(c1)N(Cc1cccc(Cl)c1)C(=O)c1ccccc1S2=O)c1ccccc1 (centres undefined)	/	-8%	?	-29%[46.1 µM]	7%	?
CN(C)c1ccc(/C=C/C=C/c2sc3ccccc3[n+]2C)cc1	?	40µM*	-25%	?	-32%	-14%
NC(Cc1ccc(C(F)(F)F)cc1)c1csc(NC(=O)Nc2ccccc2Cc2ccccc2)n1 (centres undefined)	/	-22%	11µM*	/	/	13µM*
Cc1ccccc1CC1(CO)CCCN(C(=O)c2ccoc2)C1 (centres undefined)	/	8%	i	/	/	-11%
CCOC(=O)c1cc(C)n(CC2CCC(C(=O)Nc3cc(OC)cc(OC)c3)CC2)c1C (centres undefined)	/	-18%	-15%	?	17%	-9%
CCOc1ccc(NC(=O)Cc2ccc(NC(=O)N3CCCCc4ccccc43)cc2)cc1	/	4%	-3%	8%[46.1 µM]	-6%	?
O=C1NCCN(Cc2ccc(Cl)c(F)c2)C1CC(=O)N1CCCCO1 (centres undefined)	/	14%	i	/	25µM*	-10%
O=C(Cc1cccs1)N/N=C/C=C\c1ccco1	10%[46.1 µM]	64%	i	?	25µM*	5%
CCOC(=O)c1c(CN2CCCCC2)n(C)c2cc(Br)c(OC)cc12	?	0%	-10%	?	-24%	-12%
